This is an account of results in PubChem BioAssay.

The term inhibition denotes the relative decrease from the control value, in per cent.

Calls of active or inactive are those of the source.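 Rule for the calls, unless noted: active = inhibition at or above 50% at 10 µM; inactive = inhibition below 50%.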

A short description of test [1]: inhibitors of TNFa-induced NFkB p65 translocation, primary screen, imaging, HUVEC, MLSMR starter and 10KST1 sets (AID 438;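 active = inhibition above 20% together with a positive visual image hit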;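 note: compound added about 3h40 before a 20 min TNFalpha stimulation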;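 for inhibition: signal is the nuclear over cytoplasmic p65 intensity ratio per well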). The following applies: HUVEC TNFa-induced p65 nuclear translocation; cell count: measured here: nuclei count (cytotoxicity indicator), at 2.08 µM; inhibition: at 2 µM, stronger effect = higher value, 0% TNFa-plus-vehicle, 100% no-TNFa wells.
The nature of test [2]: inhibitors of mutant huntingtin aggregation, primary screen, imaging, exon1htt(103Q)mCFP cells, high-content imaging (AID 483;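 active = visual image review flags a hit and inhibition of aggregation exceeds 20%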;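 note: compound exposure lasted 3 days before fixation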;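 for nuclei count: percent of the per-plate median nuclei count of sample wells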). The following applies: exon1htt(103Q)mCFP cell line, aggregate imaging, at 2 µM; inhibition of aggregation: stronger effect = higher value; nuclei count: measured here: cell count, toxicity.
A short description of test [3]: inhibitors of E-selectin induction by TNFa, primary screen, imaging, HUVEC, immunofluorescence, MLSMR starter and 10KST1 sets (AID 487;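 active = visually confirmed hit in the image check and inhibition above 20%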;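 for inhibition: signal is fraction of cell area covered by stained E-selectin grains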;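 for nuclei count: 100% = median nuclei count of all wells on the same plate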). The following applies: HUVEC TNFalpha-induced E-selectin immunofluorescence imaging, at 2 µM; inhibition: stronger effect = higher value; nuclei count: measured here: cell number, toxicity.
The target of test [4] is Voltage-gated potassium channel subunit beta-2 (Rattus norvegicus) (UniProt P62483). As to the kind of experiment: KvBeta enzyme negative modulators, primary screen, biochemical, NADPH fluorescence (AID 622;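 active = fluorescence slope higher than the sample average by over 3 SD, cut at about -0.22 in these data, passing the limit was not always enough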;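 note: slope of raw intensity against log time taken from 70 to 1610 s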). The following applies: recombinant KvBeta, 4-cyanobenzaldehyde reduction, at 10 µM, stronger effect = higher value.
For test [5] the target is unchanged. As to the kind of experiment: KvBeta positive modulators, primary screen, biochemical, NADPH fluorescence (AID 623;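 active = NADPH fluorescence slope more negative than the mean of all samples by about 3 SD, 99.7% confidence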;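 note: fluorescence intensity change per second fitted from 20 to 320 s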). The following applies: Recombinant KvBeta, NADPH fluorescence decrease slope, 10 min; at 10 µM; stronger effect = lower value.
The target of test [6] is Alpha-2C adrenergic receptor (Homo sapiens) (UniProt P18825). As to the kind of experiment: modulators of alpha2C/GIRK thallium flux, primary screen, cell-based, HEK293 alpha2C/GIRK1/2 (AID 624;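 active = fluorescence slope after compound addition differing from the mean of all screened samples at 99.7% confidence, in either direction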;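 note: slope of fluorescence ratio to pre-addition baseline per second over 15 to 24 s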). The following applies: thallium flux BTC fluorescence, at 10 µM, actives lie on both sides.
A short description of test [7]: inhibitors of Sendai virus-induced IRF3 signaling, primary screen, TLR/RLR signaling modifier project, cell-based, Sendai virus stimulus, luciferase, 10K MLSCN set (AID 602276).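 Note: firefly luciferase from ISG56 promoter only with Renilla not read in this screen; 0% = Sendai virus plus DMSO and 100% = medium plus DMSO without virus.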 The conditions noted are these: HEK293 RL24 IRF3 luciferase reporter, at 10 µM, stronger effect = higher value. In general terms: Reporter assays use an easily measured gene product as a stand-in for the process of interest.

Test [8] is described as follows: inhibitors of poly I:C-induced TLR3 signaling, primary screen, cell-based, poly I:C stimulus, luciferase, 10K MLSCN set (AID 602277;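 active = inhibition of the reporter signal at or above 50%; inactive = inhibition below 50%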). The conditions noted are these: HEK293-TLR3 RL24 IRF3 luciferase reporter, at 10 µM, stronger effect = higher value.

Sequence of Alpha-2C adrenergic receptor (Homo sapiens) (P18825 whole entry, looked up): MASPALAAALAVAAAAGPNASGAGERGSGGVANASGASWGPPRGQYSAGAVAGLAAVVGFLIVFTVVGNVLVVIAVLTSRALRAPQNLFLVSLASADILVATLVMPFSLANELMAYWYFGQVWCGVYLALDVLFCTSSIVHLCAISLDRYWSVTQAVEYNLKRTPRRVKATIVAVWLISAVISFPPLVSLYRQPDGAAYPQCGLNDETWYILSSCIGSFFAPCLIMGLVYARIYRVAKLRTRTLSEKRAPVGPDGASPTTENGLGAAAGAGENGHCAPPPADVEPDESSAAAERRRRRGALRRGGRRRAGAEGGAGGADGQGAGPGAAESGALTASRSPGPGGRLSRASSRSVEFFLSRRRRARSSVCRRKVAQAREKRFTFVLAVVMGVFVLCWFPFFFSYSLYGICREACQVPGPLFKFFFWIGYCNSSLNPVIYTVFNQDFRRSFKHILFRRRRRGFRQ
Sequence of Voltage-gated potassium channel subunit beta-2 (Rattus norvegicus) (P62483 whole entry, looked up): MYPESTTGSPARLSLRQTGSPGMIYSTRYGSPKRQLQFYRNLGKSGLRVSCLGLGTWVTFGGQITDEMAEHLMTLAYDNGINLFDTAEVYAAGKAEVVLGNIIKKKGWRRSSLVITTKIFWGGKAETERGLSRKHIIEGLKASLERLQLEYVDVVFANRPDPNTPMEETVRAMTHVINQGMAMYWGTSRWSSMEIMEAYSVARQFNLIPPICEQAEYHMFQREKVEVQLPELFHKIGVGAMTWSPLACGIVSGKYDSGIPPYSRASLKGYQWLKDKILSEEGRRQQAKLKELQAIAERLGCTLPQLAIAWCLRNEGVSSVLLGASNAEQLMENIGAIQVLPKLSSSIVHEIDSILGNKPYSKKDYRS

In the case of `Nc1c(C(=O)NCc2ccco2)nnn1Cc1ccccc1`, in test [1], the cell count was 277. Moreover, the inhibition in test [1] was -13.1% (inactive); in test [3], -65.2% (inactive); in test [7] it was 8.14% (inactive); in test [8], 3.26% (inactive). Besides, in test [2], the inhibition of aggregation is 5.9% (inactive). For the same compound, the nuclei count worked out at 94.8% in test [2] and 115% in test [3]. In addition, the fluorescence slope in test [4] is -0.399 (inactive). Also, in test [5], the NADPH fluorescence slope was -4.5e-05 (inactive). For the same compound, the slope in test [6] is 0.00354 (inactive).
Take `COc1ccccc1OCc1ccc(C(=O)Nc2ccncc2)o1`: in test [1], the cell count worked out at 729. Moreover, the inhibition in test [1] is -7.3% (inactive); in test [3], -69% (inactive); in test [7], 8.87% (inactive); in test [8], -20.1% (inactive). The inhibition of aggregation in test [2] was -9.4% (inactive). Besides, the nuclei count in test [2] came out at 83.1%; in test [3], 120%. Also, the fluorescence slope in test [4] was -0.508 (inactive). In addition, the NADPH fluorescence slope in test [5] was -5.2e-05 (inactive). For the same compound, the slope in test [6] was 0.00528 (inactive).
With `COC(=O)C1=CN(C)C=C(C(=O)OC)C1c1ccc(O)c(OC)c1`, the cell count in test [1] stood at 281. For the same compound, the inhibition in test [1] is 18.4% (inactive); in test [3], 7.6% (inactive); in test [7] it was 11.2% (inactive); in test [8], 23.8% (inactive). For the same compound, the inhibition of aggregation in test [2] was -27.8% (inactive). Also, the nuclei count in test [2] was 23.5%; in test [3], 103%. The fluorescence slope in test [4] is -0.39 (inactive). Moreover, in test [5], the NADPH fluorescence slope was -4.6e-05 (inactive). Besides, in test [6], the slope was 0.00249 (inactive).
`O=C(Nc1ccc2c(c1)OCCO2)c1cnc2n(c1=O)CCS2`: the cell count in test [1] turned out to be 550. For the same compound, the inhibition is -2.3% (inactive) in test [1], -8.2% (inactive) in test [3], -79.9% (inactive) in test [7] and -177% (inactive) in test [8]. Besides, the inhibition of aggregation in test [2] was 9.3% (inactive). For the same compound, the nuclei count in test [2] turned out to be 78.2%; in test [3] it was 98.4%. The fluorescence slope in test [4] is -0.57 (inactive). Further, in test [5], the NADPH fluorescence slope was -5.8e-06 (inactive). Besides, in test [6], the slope is 0.00627 (inactive).
Turning to `CC(=O)N1CCc2c(sc(NC(=O)c3ccc(S(=O)(=O)N(C)C)cc3)c2C#N)C1`, the cell count in test [1] came out at 660. The inhibition is -0.8% (inactive) in test [1], 7.9% (inactive) in test [3], -4.77% (inactive) in test [7] and 22.6% (inactive) in test [8]. Also, the inhibition of aggregation in test [2] was 18.5% (inactive). In addition, the nuclei count in test [2] was 87.4%; in test [3], 93%. For the same compound, the fluorescence slope in test [4] was -0.52 (inactive). For the same compound, in test [5], the NADPH fluorescence slope was -3.5e-05 (inactive). Moreover, the slope in test [6] is 0.0064 (inactive).
For `O=C(NCc1cccs1)C1CC(c2ccccc2O)=NO1` (stereo not drawn), the cell count in test [1] was 347. Also, the inhibition in test [1] is 1.7% (inactive); in test [3] it was -122% (inactive); in test [7], 12.7% (inactive); in test [8], 67.7% (active). Further, the inhibition of aggregation in test [2] is -11.8% (inactive). The results for the nuclei count in test [2] and in test [3] were 104% and 108%, respectively. The fluorescence slope in test [4] is -0.601 (inactive). Moreover, the NADPH fluorescence slope in test [5] was -2.2e-05 (inactive). The slope in test [6] is 0.00342 (inactive).
Take `O=C(Nc1ccc2c(c1)OCO2)C(c1ccccc1)N1CCC2(CC1)OCCO2` (stereo not drawn): the cell count in test [1] came out at 649. Besides, the inhibition in test [1] was 2% (inactive); in test [3] it was 23.5% (inactive); in test [7], -14.7% (inactive); in test [8], 1% (inactive). For the same compound, the inhibition of aggregation in test [2] is -13.5% (inactive). For the same compound, the nuclei count was determined as 107% in test [2] and 115% in test [3]. Further, the fluorescence slope in test [4] is -0.51 (inactive). Also, in test [5], the NADPH fluorescence slope is 3.6e-05 (inactive). Moreover, the slope in test [6] is 0.00477 (inactive).
Take `CCOC(=O)c1nnc2cc(-c3ccc(Br)cc3)nn2c1C`: the cell count in test [1] worked out at 606. Further, the inhibition in test [1] was -1.7% (inactive); in test [3] it was -89.5% (inactive); in test [7], -72.6% (inactive); in test [8] it was -129% (inactive). Moreover, the inhibition of aggregation in test [2] is -4.4% (inactive). Moreover, the nuclei count in test [2] is 98.8%; in test [3], 105%. For the same compound, the fluorescence slope in test [4] is -0.558 (inactive). Also, in test [5], the NADPH fluorescence slope was -6.5e-06 (inactive). Moreover, the slope in test [6] is 0.006 (inactive).
With `Cc1c(C(=O)NCc2ccoc2)oc2ccc3c(c12)C(=O)CC(C)(C)O3`, the cell count in test [1] was 214. The inhibition in test [1] was 7.4% (inactive); in test [3] it was 7.9% (inactive); in test [7], -46% (inactive); in test [8], -231% (inactive). Also, the inhibition of aggregation in test [2] is -2.1% (inactive). For the same compound, the nuclei count was determined as 78.2% in test [2] and 103% in test [3]. Further, the fluorescence slope in test [4] was -0.531 (inactive). In test [5], the NADPH fluorescence slope is 1.8e-05 (inactive). Besides, the slope in test [6] was 0.00522 (inactive).
Regarding `COc1ccc(-c2nnc3sc(C(C)N4C(=O)c5ccccc5C4=O)nn23)cc1` (stereo not drawn), the cell count in test [1] worked out at 528. Moreover, the inhibition in test [1] was -3.3% (inactive); in test [3], -8.9% (inactive); in test [7], -9.81% (inactive); in test [8] it was -4.7% (inactive). For the same compound, in test [2], the inhibition of aggregation is 2.3% (inactive). For the same compound, the nuclei count was 91.9% in test [2] and 105% in test [3]. The fluorescence slope in test [4] is -0.45 (inactive). For the same compound, the NADPH fluorescence slope in test [5] was 4.5e-05 (inactive). Besides, the slope in test [6] was 0.00329 (inactive).
As for `CCn1c(SCC(=O)N2CCN(c3ccc(Cl)cc3)CC2)nc2ccccc2c1=O`, in test [1], the cell count was determined as 324. Further, the inhibition in test [1] was 8.1% (inactive); in test [3], -184% (inactive); in test [7] it was -8.17% (inactive); in test [8] it was -12.7% (inactive). Further, the inhibition of aggregation in test [2] is 19.7% (inactive). For the same compound, the nuclei count amounted to 83.7% in test [2] and 102% in test [3]. For the same compound, the fluorescence slope in test [4] was -0.545 (inactive). Besides, the NADPH fluorescence slope in test [5] is 4e-05 (inactive). In addition, the slope in test [6] is 0.00578 (inactive).
For the compound `CC(=O)Nc1ccc(S(=O)(=O)N(C2=NCC(C)S2)c2ccccc2)cc1` (stereo not drawn), in test [1], the cell count is 594. Besides, the inhibition is 5.4% (inactive) in test [1], -9.1% (inactive) in test [3], 11.6% (inactive) in test [7] and 11.1% (inactive) in test [8]. Moreover, the inhibition of aggregation in test [2] was -4.5% (inactive). Further, the nuclei count in test [2] was determined as 95.5%; in test [3] it was 109%. Also, the fluorescence slope in test [4] was -0.496 (inactive). Moreover, in test [5], the NADPH fluorescence slope is -1.6e-05 (inactive). Besides, the slope in test [6] was 0.00617 (inactive).
Take `Cc1[nH]c(=O)[nH]c(=O)c1S(=O)(=O)N1CCCC(C(=O)NCc2ccco2)C1` (stereo not drawn): in test [1], the cell count is 377. The inhibition in test [1] is -2.8% (inactive); in test [3] it was -48.3% (inactive); in test [7] it was -2.81% (inactive); in test [8] it was 24.8% (inactive). Further, the inhibition of aggregation in test [2] is -4.9% (inactive). The values for the nuclei count in test [2] and in test [3] were 104% and 106%, respectively. Besides, the fluorescence slope in test [4] is -0.402 (inactive). Moreover, in test [5], the NADPH fluorescence slope was -2.3e-05 (inactive). For the same compound, in test [6], the slope is 0.00332 (inactive).
